The list is not random: actives were taken first. Their share in the collection is about 12%.
NS1 function inh = blocks influenza NS1 protein function; Potency, µM (doses to about 46.1 µM), for the others: at the top dose activity, positive = more growth; AID 2326; actives 0.4% (n = 270,000); calls by dose curve; note: actives are rising curves; nearly all actives have a fitted effect of over 50% in size
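A cell-based growth assay was used: compounds that relieve NS1-induced slow growth of budding yeast raise OD600. Assay medium was yeast nitrogen base with ammonium sulphate and -URA supplement, pH 6.0, with 2% galactose.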
SARS PLP yeast = blocks SARS-CoV papain-like protease in a yeast assay | S. cerevisiae expressing SARS-CoV PLpro, growth rescue | Potency, µM (series often up to 32.9 µM), inactives show at the highest dose activity, positive = growth rescue, actives largely listed as activators | actives 0.19% (n = 330,000); calls by dose curve; note: 0% is about no effect; nearly all actives have a fitted effect of over 55% in size
Pf growth 96h = inhibits malaria parasite growth, 96 h. P. falciparum luciferase reporter growth, 96 h. Potency, µM (doses to about 28.7 µM), without a hit: at the highest dose activity change, negative = inhibition, actives largely listed as inhibitors. actives 6.9% (n = 320,000); note: % is set by controls: 0 for no effect and ±100 for the full control effect
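Erythrocytes infected with luciferase-expressing P. falciparum were dispensed at 2% hematocrit and 0.05% parasitemia (final), then incubated with compounds 96 hours at 37 C in 5% CO2. Luminescence after detection reagent addition reported growth.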
Pf growth 48h = P. falciparum growth inhibition at 48 hours (one generation). P. falciparum luciferase growth in erythrocytes, 48 h. Potency, µM (highest dose often 28.7 µM), for inactives: at the top dose activity change, negative = inhibition, actives largely listed as inhibitors. actives 5.9% (n = 310,000). AID 504832; note: % is set by controls: 0 for no effect and ±100 for the full control effect
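Here the parasites carry a stable luciferase gene and grow inside erythrocytes in Albumax-based RPMI medium with compound for one erythrocytic cycle. Activity is scored as loss of luminescent signal.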
AMA1 RON2 block = disrupts binding of P. falciparum AMA1 to RON2. AlphaScreen AMA1-biotinylated RON2 peptide binding. Potency, µM (doses to about 58.2 µM), for inactives: top-dose activity change, negative = inhibition, usual class: inhibitors. actives 0.2% (n = 360,000). AID 720542;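 note: 0% = vehicle wells and -100% = peptide control; nearly all actives have a fitted effect of over 45% in size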
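AMA1 (3D7) with his tag at 25 nM final met compounds first, then biotinylated RON2 peptide at 25 nM; detection used donor plus acceptor beads, 10 µg/mL apiece, read by AlphaScreen after 30 min at room temperature.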
HCV inh = inhibitors of hepatitis C virus infection | Huh7.5.1 HCVcc-Cre infection, luciferase reporter, 44 h | Potency, µM (highest dose often 41.8 µM), inactives show at the highest dose activity change, negative = inhibition, hits mostly inhibitors | actives 3.4% (n = 340,000); note: % is set by controls: 0 for no effect and ±100 for the full control effect
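Cells (1,000/well) were plated 4 h before compound, then infected with HCVcc-Cre virus (~0.5 moi). After 44 h further culture, infection was read as luciferase luminescence following a 15 min substrate incubation at room temperature.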
The depositor's hits bear a star; ? = inconclusive; / = not tested or not shown; [ ] = remark or other dose. Unless noted, calls come from the whole dose curve; as a rule, active = well fitted curve in the direction sought with a large enough effect; inconclusive = small, poorly fitted or top-dose-only effect, or another doubt; inactive = no such curve, though single readings can be large; an effect the other way counts as inactive or inconclusive. Potency is the fitted concentration of half-maximal effect.

SMILES | NS1 function inh | SARS PLP yeast | Pf growth 96h | Pf growth 48h | AMA1 RON2 block | HCV inh
CCOc1ccccc1C(=O)Nc1ccc(S(=O)(=O)N2CCOCC2)cc1 | -33% | 12% | 17% | -17% | 2% | 13µM*
N#CCCn1nc(-c2ccccc2)c2ccccc2c1=O | -8% | 0% | 12% | -7% | -2% | -20%
O=c1c2ccccc2ncn1CCCOc1ccccc1[N+](=O)[O-] | -14% | -2% | 26% | 72% | 9% | ?
COc1ccc(N2c3ccccc3CN(Cc3ccccc3)CC2Cc2cc(OC)c(OC)c(OC)c2)cc1 (centres undefined) | / | / | / | / | 11µM* | /
COc1ccc2[nH]c(=O)c(CN(Cc3nnnn3Cc3ccccc3)CC3CCCO3)cc2c1 (centres undefined) | -19% | -3% | 12% | ? | 18% | -8%
COc1ccc(C2(C#N)CCC(=O)N2c2ccccc2)cc1 (centres undefined) | 1% | 0% | -7% | 2% | -13% | 3%
O=C(CN(Cc1ccco1)C(=O)c1ccc(F)cc1)Nc1ccccc1Br | / | -4% | / | / | -4% | ?
CCn1cc(CN2CCC(n3nccc3NC(=O)CCOc3ccccc3)CC2)cn1 | 9% | 1% | ? | 3% | -3% | 0%
CN(C(=O)c1ccc(NC(=O)Cc2ccc(NC(=O)C3CCN(C(=O)C4CCCC4)CC3)cc2)cc1)C1CC1 | / | 8% | 2.1µM* | ? | ? | -2%
O=C(NCCCN1CCN(c2ccc(F)cc2)CC1)C1CCCN(c2ncnc3c2nc2n3CCCCC2)C1 (centres undefined) | 0% | 1% | ? | ? | -2% | ?
Cc1ccc(NS(=O)(=O)c2ccc(C)c(NC(=S)NCCN3CCOCC3)c2)c(C)c1 | / | -1% | / | / | 20%[11.6 µM] | -28%
CC(/C=N/NC(=O)c1nnn(-c2nonc2N)c1C(C)C)=C\c1ccccc1 | 2% | -3% | 12% | 44% | 12% | 10µM*
O=C(NCc1nc2ccccc2[nH]1)C1=C[C@@H](c2ccc3c(c2)OCO3)C[C@@H](OCc2ccc(CO)cc2)O1 | -35% | -3% | ? | 9.3µM* | / | /
COc1ccc(N(CCCN2C(=O)c3cccc4cccc(c34)C2=O)C(=O)c2ccncc2)cc1 | / | 1% | 1.5µM* | 2.3µM* | -10% | 5%
O=C(Nc1ccc(OC(F)(F)F)cc1)Nc1cccnc1 | 1% | -2% | 10µM* | ? | 40% | 3%
Cc1cc(C)cc(OCC(=O)NNC(=O)CN2C(=O)c3ccccc3C2=O)c1 | -15% | 2% | 13% | 19% | 44%[11.6 µM] | 7%
CC1CCC(N2CCN(C(=O)c3ccccc3F)CC2)CC1 (centres undefined) | -1% | 7% | 12µM* | 0% | -29% | 3%
COc1cccc(C(=O)NN2CCOCC2)c1 | / | / | / | / | 0% | 14%
O=S(=O)(c1ccc(F)cc1)N1CCN(C(=S)NCC2CCCO2)CC1 (centres undefined) | / | 3% | 2.1µM* | 2.6µM* | -2% | ?
CN(CC(O)COc1c(F)cc(Br)cc1F)C1CCCCC1 (centres undefined) | -11% | -6% | 36% | 9.3µM* | 2% | -14%
CCOC(=O)N1CCN(C(=O)CSCC(=O)Nc2nc(-c3ccc(OC)cc3)cs2)CC1 | -11% | 4% | ? | ? | 14% | ?
COCC(C)NC(=O)CCSc1nc(-c2ccc(OC)cc2)cc(C(F)(F)F)n1 (centres undefined) | -20% | -43% | 9.3µM* | 5.2µM* | 10% | ?
Cc1nc(-c2cccc(S(=O)(=O)N3CC(C)OC(C)C3)c2)cs1 (centres undefined) | -13% | -7% | ? | -9% | -9% | -13%
CC(C)c1nc(SCC(=O)Nc2nccs2)c2ccccc2n1 | 9% | 1% | ? | -7% | 4% | -10%
Cc1cccc2c1N(CCCOc1ccccc1)C(=O)C2=O | -121% | -35% | -22% | -5% | -27% | -19%
SMILES | NS1 function inh | SARS PLP yeast | Pf growth 96h | Pf growth 48h | AMA1 RON2 block | HCV inh
CCOc1ccccc1NS(=O)(=O)c1cccs1 | -5% | 1% | / | 10% | ? | 11%
Cc1cc(C(=O)COC(=O)c2ccc3c(c2)NC(=O)CS3)c(C)n1CC1CCCO1 (centres undefined) | 21% | 3% | 0% | -7% | -5% | ?
COc1ccc(-c2cnc(SCC(=O)Nc3nc(C(C)(C)C)cs3)n2Cc2ccco2)cc1 | 17% | -16% | ? | 13µM* | -29% | 4.5µM*
Cn1c(SCC(=O)N2CCN(S(=O)(=O)c3ccccc3)CC2)nc2ccccc21 | -12% | -5% | ? | ? | 5% | -14%
COC(=O)c1ccccc1NC(=O)NN1CCN(C)CC1 | 28% | 1% | ? | 10% | -7% | 14%
Cc1cccc(CSc2nc3ccncc3n2CC(=O)Nc2cc(C)cc(C)c2)c1 | 17% | -9% | 8.3µM* | 26% | -5% | -13%
O=C(/C=C/c1cccc([N+](=O)[O-])c1)NCCSc1ccccc1 | -4% | -30% | 10µM* | ? | -3% | -14%
O=C(COC(=O)CCSc1ccccc1)Nc1cc(F)ccc1F | / | -4% | 24% | 0% | 11% | 25%
COCCNC(=O)c1cc(-c2ccc(-c3ccccc3)cc2)nc2ccccc12 | -4% | 0% | -5% | 21% | 13% | 10µM*
CC1=NNC(=O)/C1=C\c1cn(-c2ccccc2)nc1-c1ccccc1 | -8% | -5% | -9% | ? | -4% | 11µM*
O=C(COc1ccc([N+](=O)[O-])cc1Cl)N1CCOCC1 | 9% | -1% | 20% | 21% | -2% | 6%
CCOc1ccc(C(c2nnnn2C(C)(C)C)N2CCN(C(=O)c3ccco3)CC2)cc1 (centres undefined) | -2% | 1% | -20% | ? | -10% | 7%
COc1cccc(NC(=O)CN2CCN(S(=O)(=O)c3ccc(C(C)C)cc3)CC2)c1 | -42% | -5% | 12µM* | ? | -4% | -3%
COc1ccc(CCNC(=O)Nc2nc(C(N)Cc3ccccc3)cs2)cc1OC (centres undefined) | / | / | / | / | 14% | /
Cc1cc(OCc2cc(C(=O)N(Cc3nccn3C)C(C)C)no2)cc(C)c1Cl | -17% | 2% | 15µM* | 0% | -7% | 11µM*
Cc1ccc(-c2nnc(Nc3ccc(C(N)=O)cc3)c3ccccc23)cc1S(=O)(=O)NCC1CCCO1 (centres undefined) | -3% | 8% | ? | 8.3µM* | 6% | 6%
CCN(CCNC(=O)C1CCCN(c2ncnc3c2nc2n3CCCCC2)C1)Cc1ccccc1 (centres undefined) | 1% | 2% | 10µM* | ? | 7% | -3%
